Changes are numbered by the printed parent chain.
These sequences were tested against T1, SALL4 ZFC4 WT (HT-SELEX) (Mus musculus, UniProt Q8BX22 870-940) (assay: HT-SELEX; high values mean tight binding). Settings: protein: recombinant; vector His6-GST; dsDNA, one strand shown.
T1 sequence: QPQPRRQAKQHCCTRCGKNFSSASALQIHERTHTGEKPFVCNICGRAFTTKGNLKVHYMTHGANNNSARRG
In short: (§1)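 In triplicate selections of up to 6 cycles, purified recombinant mouse SALL4 zinc finger cluster 4 (residues 870–940, 1 µg) was incubated 10 min at room temperature with library DNA (1.5 µg, then 200 ng) in 100 µl of 10 mM Tris–HCl pH 7.5, 50 mM NaCl, poly(dI-dC) and DTT, and complexes were captured on Ni2+ beads, washed and PCR-amplified. Sequencing was done on MiSeq with scanning for 6-mers. The binding signal is each canonical k-mer's read fraction, reported as fold change against the initial random library.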

Row | Sequence | binding signal [fold-change vs cycle 0]
1 | GGATTA | 1.49 ± 0.0733
2 | CCTAAG | 0.941 ± 0.0158
3 | AAGCAC | 0.582 ± 0.0244
4 | TAAGCA | 1.282 ± 0.00819
5 | ACAAGC | 0.616 ± 0.0453
6 | CTTCTC | 0.952 ± 0.0502
7 | CGTAAG | 0.774 ± 0.0532
8 | AGTTAT | 2.81 ± 0.247
9 | ATCTAC | 1.31 ± 0.0255
10 | AGATTA | 2.21 ± 0.147
11 | CTCCTA | 0.926 ± 0.0641
12 | GAGCTC | 0.338 ± 0.0166
13 | ACACGG | 0.354 ± 0.0115
14 | ATGTAC | 1.295 ± 0.0117
15 | AAGGGG | 0.527 ± 0.0535
16 | GACACA | 0.629 ± 0.04
17 | ATGGAC | 0.777 ± 0.0185
18 | AGTTTC | 1.25 ± 0.0447
19 | ACTTCC | 0.854 ± 0.0494
20 | AAAAAT | 3.83 ± 0.465

Row | Sequence | binding signal [fold-change vs cycle 0]
21 | CAACAG | 0.698 ± 0.0379
22 | CACACC | 0.375 ± 0.0351
23 | AGCAAG | 0.735 ± 0.0328
24 | GGGGTA | 0.484 ± 0.0383
25 | AAGGAA | 1.46 ± 0.0939
26 | GGGTAC | 0.482 ± 0.0239
27 | CGAAAG | 0.614 ± 0.0288
28 | AGACTG | 0.764 ± 0.0533
29 | CAGACG | 0.352 ± 0.0274
30 | AGCCTG | 0.325 ± 0.0218
31 | AGATCA | 1.29 ± 0.0762
32 | ATGGAA | 1.5 ± 0.0823
33 | CCTTCC | 0.487 ± 0.0167
34 | TCGGAA | 0.681 ± 0.041
35 | ATTGGC | 0.461 ± 0.0252
36 | AGCGAA | 0.492 ± 0.0304
37 | AAACTC | 1.19 ± 0.0627
38 | CATACC | 0.854 ± 0.0198
39 | TGACAA | 1.16 ± 0.0336
40 | AAGATT | 2.05 ± 0.0988

The sequences below were run against T2, SALL4 ZFC4 R900W (HT-SELEX) (Mus musculus, UniProt Q8BX22 870-940, R900W) (assay: HT-SELEX; high values mean tight binding). Settings: protein: recombinant; vector His6-GST; dsDNA, one strand shown.
T2 sequence: T1 sequence with R31W
In short: as §1

Row | Sequence | binding signal [fold-change vs cycle 0]
41 | GGATTA | 1.47 ± 0.0516
42 | CCTAAG | 1.05 ± 0.0579
43 | AAGCAC | 0.678 ± 0.0144
44 | TAAGCA | 1.3 ± 0.0615
45 | ACAAGC | 0.707 ± 0.0111
46 | CTTCTC | 1.11 ± 0.0917
47 | CGTAAG | 0.862 ± 0.0372
48 | AGTTAT | 2.13 ± 0.15
49 | ATCTAC | 1.41 ± 0.0427
50 | AGATTA | 2.14 ± 0.14
51 | CTCCTA | 1.07 ± 0.0219
52 | GAGCTC | 0.439 ± 0.0575
53 | ACACGG | 0.455 ± 0.00764
54 | ATGTAC | 1.38 ± 0.0189
55 | AAGGGG | 0.628 ± 0.0342
56 | GACACA | 0.754 ± 0.0153
57 | ATGGAC | 0.861 ± 0.0318
58 | AGTTTC | 1.33 ± 0.0345
59 | ACTTCC | 1.02 ± 0.0553
60 | AAAAAT | 2.16 ± 0.197

Source: publication PMC9838217, “Structure of SALL4 zinc finger domain reveals link between AT-rich DNA binding and Okihiro syndrome”
